Source: PubChem BioAssay
Activity calls are given as the source filed them.

Experiments:
Albumin (Bos taurus) = Albumin (Bos taurus) (UniProt P02769); experiment: bovine serum albumin binders on microarray, profiling panel, artefact control for SMM control protein annotation, biochemical, small-molecule microarray, Alexa647 label, 635/667 nm fluorescence (AID 1118); conditions: BSA-A647 binding, fluorescence 635 nm, higher = more signal;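 also: score merges 667 nm emission intensity and signal-to-noise per printed compound spot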
[1] = small-molecule microarray binders of probe aXIP, primary screen, biochemical, NeuroSMM set, 635/667 nm fluorescence (AID 1119); conditions: higher = more signal, called active from +8 up or from −8 down;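 also: probe is the protein aXip251-270 applied at 1 µg/mL to compound-printed slides; binding of probe to printed compounds measured as 667 nm fluorescence plus signal to noise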
[2] = small-molecule binders of probe aNOTCH3, primary screen, biochemical, small-molecule microarray, 635/667 nm fluorescence (AID 1120); conditions: higher = more signal;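 also: probe is a biotin-tagged antibody raised against NOTCH3 rather than NOTCH3 protein; score merges spot fluorescence near 667 nm with spot signal to noise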
[3] = small-molecule binders of probe aNOTCH2, primary screen, biochemical, small-molecule microarray, 635/667 nm fluorescence (AID 1121); conditions: higher = more signal;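 also: score merges feature fluorescence read at 667 nm with its signal to noise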
[4] = molecular target: Carbonic anhydrase 2 (Homo sapiens) (UniProt P00918); experiment: CAII small-molecule binders, profiling panel, biochemical, small-molecule microarray, Alexa647-labelled CAII (AID 1122); conditions: CAII-A647 binding fluorescence, higher = more signal
[5] = COS7 lysate on small-molecule microarray, probe aHis, 635 nm (AID 1123); conditions: COS7 cell lysate, fluorescence, higher = more signal;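 also: z-score combines 667nm fluorescence intensity with signal-to-noise per printed compound spot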
[6] = compound binding in COS7 lysate, probe aLAP1, primary screen, cell lysate, small-molecule microarray (AID 1124); conditions: probe aLAP1, fluorescence, higher = more signal;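 also: lysate comes from COS7 cells expressing LAP1 and is applied at 0.3 µg/mL; score merges spot fluorescence near 667 nm with signal-to-noise over triplicate slides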
Sam68 (KHDRBS1) = experiment: Sam68 small-molecule binders, primary screen, biochemical, small-molecule microarray, 635 nm fluorescence (AID 1125); conditions: small-molecule microarray binding, higher = more signal;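 also: score merges 667 nm channel intensity with signal to noise over triplicate slides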
[7] = test system: Chordin-like protein 2 (CHRDL2); experiment: CHRDL2 small-molecule binders, primary screen, biochemical, small-molecule microarray, 635 nm fluorescence (AID 1126); conditions: small-molecule microarray binding, fluorescence 635 nm; higher = more signal;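 also: printed compound slides probed with Chrdl2 protein at 4 µg/mL for 1 h at 4 C; score merges 667 nm emission intensity with signal to noise over three replicate slides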
[8] = molecular target: Concanavalin-A (Canavalia ensiformis) (UniProt P02866); experiment: ConA small-molecule binders, primary screen, artefact control for SMM control protein annotation, biochemical, small-molecule microarray, Alexa647 label, 635 nm (AID 1127); conditions: ConA-A647 binding fluorescence, higher = more signal;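 also: z combines 667 nm emission intensity with signal-to-noise across three replicate slides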
[9] = anti-His antibody binders, primary screen, artefact control for SMM control protein annotation, biochemical, small-molecule microarray, 635 nm fluorescence (AID 1128); conditions: anti-His Alexa647 antibody binding, higher = more signal;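 also: score merges feature fluorescence with signal-to-noise for each printed compound spot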
[10] = test system: Human papillomavirus type 1a E7 protein (residues 1-88); experiment: HPV1a E7 small-molecule binders, primary screen, biochemical, small-molecule microarray, residues 1-88, 635 nm (AID 1129); conditions: small-molecule microarray binding, fluorescence 635 nm; higher = more signal
[11] = molecular target: Focal adhesion kinase 1 (Homo sapiens) (UniProt Q05397); experiment: small-molecule microarray binders of FAK, primary screen, biochemical, 635/667 nm fluorescence, BSA, DTT (AID 1130); conditions: PTK2 binding, 635 nm fluorescence, higher = more signal;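 also: composite of spot emission at 667 nm and signal to noise over triplicate slides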
[12] = test system: Fibrinogen (Alexa647-labelled); experiment: fibrinogen binders on compound microarrays, profiling panel, artefact control for SMM control-protein annotation, biochemical, small-molecule microarray, 635/667 nm fluorescence (AID 1131); conditions: fibrinogen-A647 binding fluorescence, higher = more signal;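 also: z-score merges 667 nm fluorescence with per-spot signal-to-noise over triplicate slides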
[13] = molecular target: Follistatin (Homo sapiens) (UniProt P19883); experiment: follistatin binders on small-molecule microarrays, primary screen, biochemical, small-molecule microarray, 635/667 nm fluorescence (AID 1132); conditions: FST binding, 635 nm fluorescence, higher = more signal
[14] = molecular target: Fibroblast growth factor 2 (Homo sapiens) (UniProt P09038); experiment: FGF2 binders on small-molecule microarrays, primary screen, biochemical, small-molecule microarray, 635/667 nm fluorescence (AID 1133); conditions: small-molecule microarray binding, FGF2, fluorescence 635/667; higher = more signal
[15] = mitochondrial membrane potential change in A549 cells, profiling panel, cell-based, JC-1 fluorescence, basal, 24 h, 100 nL (AID 1138); conditions: higher = more signal;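 also: A549 lung adenocarcinoma cells under basal conditions with no added stimulus; test concentration not given here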
Lefty1 = Lefty1 binders on small-molecule microarrays, primary screen, biochemical, small-molecule microarray, 635/667 nm fluorescence (AID 1139); conditions: small-molecule microarray binding, fluorescence 635/667; higher = more signal
[16] = test system: wheat germ agglutinin (Triticum aestivum), Alexa647-labelled; experiment: wheat germ agglutinin binders on compound microarrays, profiling panel, artefact control for SMM control-protein annotation, biochemical, small-molecule microarray, 635/667 nm fluorescence (AID 1140); conditions: WGA-A647 binding, 635 nm fluorescence, higher = more signal;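 also: score merges 667 nm feature emission with signal to noise over triplicate slides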
[17] = molecular target: Luciferin 4-monooxygenase (Photinus pyralis) (UniProt P08659); experiment: firefly luciferase enzyme inhibitors, primary screen, biochemical, luminescence, purified enzyme, 2006 set (AID 1141); conditions: SteadyGlo luminescence, 30 min, higher = more signal, called active from +8 up or from −8 down;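 also: cell-free assay with purified firefly luciferase at 100 ng per well in PBS; test concentration not given here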
Luciferin 4-monooxygenase (Photinus pyralis), sequence (P08659 whole entry, looked up): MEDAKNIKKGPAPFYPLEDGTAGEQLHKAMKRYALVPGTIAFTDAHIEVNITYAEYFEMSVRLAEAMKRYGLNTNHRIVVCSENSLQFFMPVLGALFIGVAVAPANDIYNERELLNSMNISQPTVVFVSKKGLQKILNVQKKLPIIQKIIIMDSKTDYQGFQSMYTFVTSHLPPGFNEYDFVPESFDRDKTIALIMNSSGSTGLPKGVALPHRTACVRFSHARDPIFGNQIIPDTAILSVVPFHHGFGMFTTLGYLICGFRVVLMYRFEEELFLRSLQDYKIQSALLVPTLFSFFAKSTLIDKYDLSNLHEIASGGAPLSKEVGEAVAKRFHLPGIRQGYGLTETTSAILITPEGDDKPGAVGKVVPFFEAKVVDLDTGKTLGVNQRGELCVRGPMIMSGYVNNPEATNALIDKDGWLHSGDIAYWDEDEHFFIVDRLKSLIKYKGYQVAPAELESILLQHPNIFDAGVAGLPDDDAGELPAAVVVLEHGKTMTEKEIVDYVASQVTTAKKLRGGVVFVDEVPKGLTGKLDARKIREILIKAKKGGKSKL

Follistatin (Homo sapiens), sequence (P19883 whole entry, looked up): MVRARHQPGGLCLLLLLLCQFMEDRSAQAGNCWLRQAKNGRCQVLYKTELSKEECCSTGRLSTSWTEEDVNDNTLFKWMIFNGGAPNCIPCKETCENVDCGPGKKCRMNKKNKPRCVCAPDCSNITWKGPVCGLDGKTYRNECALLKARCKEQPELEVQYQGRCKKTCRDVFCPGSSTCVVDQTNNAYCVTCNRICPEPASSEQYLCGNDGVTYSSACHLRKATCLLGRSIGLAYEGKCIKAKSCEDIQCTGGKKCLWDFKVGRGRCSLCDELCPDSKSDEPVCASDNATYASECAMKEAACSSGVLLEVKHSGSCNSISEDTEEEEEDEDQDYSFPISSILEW
Fibroblast growth factor 2 (Homo sapiens), sequence (P09038 whole entry, looked up): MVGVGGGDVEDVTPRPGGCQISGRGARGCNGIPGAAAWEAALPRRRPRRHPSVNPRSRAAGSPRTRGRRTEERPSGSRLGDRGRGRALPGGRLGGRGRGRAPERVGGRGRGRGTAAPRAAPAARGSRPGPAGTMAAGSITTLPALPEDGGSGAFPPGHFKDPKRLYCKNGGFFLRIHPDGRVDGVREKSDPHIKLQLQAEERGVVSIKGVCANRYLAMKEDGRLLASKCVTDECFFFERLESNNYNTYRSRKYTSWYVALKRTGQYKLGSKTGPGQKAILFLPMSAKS
Albumin (Bos taurus), sequence (P02769 whole entry, looked up): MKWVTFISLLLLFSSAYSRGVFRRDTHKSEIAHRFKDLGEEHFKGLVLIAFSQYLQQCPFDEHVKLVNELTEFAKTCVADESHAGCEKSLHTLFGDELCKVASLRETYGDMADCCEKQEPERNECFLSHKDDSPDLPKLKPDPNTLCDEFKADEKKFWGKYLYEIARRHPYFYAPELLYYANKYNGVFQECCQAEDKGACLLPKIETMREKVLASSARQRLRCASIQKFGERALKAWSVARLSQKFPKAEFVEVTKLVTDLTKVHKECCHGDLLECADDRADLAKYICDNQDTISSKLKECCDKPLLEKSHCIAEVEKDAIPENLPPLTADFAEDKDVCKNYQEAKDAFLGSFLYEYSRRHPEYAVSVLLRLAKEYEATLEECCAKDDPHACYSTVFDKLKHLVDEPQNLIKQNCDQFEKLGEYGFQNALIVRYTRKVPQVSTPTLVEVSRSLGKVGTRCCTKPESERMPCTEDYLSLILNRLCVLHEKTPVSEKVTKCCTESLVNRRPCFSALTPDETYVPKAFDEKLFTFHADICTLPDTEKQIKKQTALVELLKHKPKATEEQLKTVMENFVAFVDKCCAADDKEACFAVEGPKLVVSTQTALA
Focal adhesion kinase 1 (Homo sapiens), sequence (Q05397 whole entry, looked up): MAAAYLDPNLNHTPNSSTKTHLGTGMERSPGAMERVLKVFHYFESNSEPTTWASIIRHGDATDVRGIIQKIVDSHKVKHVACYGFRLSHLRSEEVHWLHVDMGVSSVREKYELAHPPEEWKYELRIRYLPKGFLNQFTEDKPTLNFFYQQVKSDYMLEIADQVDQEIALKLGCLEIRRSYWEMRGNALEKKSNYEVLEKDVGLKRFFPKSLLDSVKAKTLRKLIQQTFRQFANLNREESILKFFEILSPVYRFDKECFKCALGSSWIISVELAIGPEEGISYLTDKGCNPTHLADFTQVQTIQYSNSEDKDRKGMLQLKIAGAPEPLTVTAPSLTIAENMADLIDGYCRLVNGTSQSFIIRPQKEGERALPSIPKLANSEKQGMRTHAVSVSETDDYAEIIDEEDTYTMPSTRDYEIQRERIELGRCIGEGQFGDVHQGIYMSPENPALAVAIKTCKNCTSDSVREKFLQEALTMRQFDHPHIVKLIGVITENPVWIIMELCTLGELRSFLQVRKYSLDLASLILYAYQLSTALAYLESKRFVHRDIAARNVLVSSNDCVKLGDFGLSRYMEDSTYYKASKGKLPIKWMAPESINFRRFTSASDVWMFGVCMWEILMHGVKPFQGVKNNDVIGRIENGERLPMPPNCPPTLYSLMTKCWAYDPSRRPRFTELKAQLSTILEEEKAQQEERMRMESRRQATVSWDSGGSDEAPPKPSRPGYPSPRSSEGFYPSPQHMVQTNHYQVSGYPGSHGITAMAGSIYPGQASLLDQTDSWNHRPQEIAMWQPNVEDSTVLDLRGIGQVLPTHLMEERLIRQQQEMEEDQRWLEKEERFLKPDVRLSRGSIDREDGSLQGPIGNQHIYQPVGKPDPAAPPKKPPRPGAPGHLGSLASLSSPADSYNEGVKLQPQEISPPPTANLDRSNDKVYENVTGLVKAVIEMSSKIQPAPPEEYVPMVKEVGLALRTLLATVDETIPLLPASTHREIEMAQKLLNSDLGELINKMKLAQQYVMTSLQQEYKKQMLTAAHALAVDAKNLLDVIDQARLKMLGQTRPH
Concanavalin-A (Canavalia ensiformis), sequence (P02866 whole entry, looked up): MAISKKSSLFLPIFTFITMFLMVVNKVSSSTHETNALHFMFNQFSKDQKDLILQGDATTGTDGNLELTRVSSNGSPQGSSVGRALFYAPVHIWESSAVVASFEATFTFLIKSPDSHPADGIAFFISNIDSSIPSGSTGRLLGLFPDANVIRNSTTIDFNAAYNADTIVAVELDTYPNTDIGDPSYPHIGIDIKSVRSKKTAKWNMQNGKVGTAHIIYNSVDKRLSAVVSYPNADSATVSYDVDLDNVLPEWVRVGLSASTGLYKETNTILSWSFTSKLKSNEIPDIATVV

Compound | composite z-score (Albumin (Bos taurus)) | composite Z-score [1] | composite z-score [2] | composite z-score [3] | composite z-score [4] | composite z-score [5] | composite z-score [6] | composite z-score (Sam68 (KHDRBS1)) | composite z-score [7] | composite z-score [8] | composite z-score [9] | composite z-score [10] | composite z-score [11] | composite z-score [12] | composite z-score [13] | composite z-score [14] | z-score [15] | composite z-score (Lefty1) | composite z-score [16] | z-score [17]
COC(=O)[C@@H]1CC[C@H](C)[C@@H](c2ccc(Br)cc2)N1C[C@@H](O)CN=[N+]=[N-] | -0.236 | -0.509 (inactive) | 0.0016 | -0.18 | -0.0121 | 0.23 | 0.546 | 0.56 | 0.401 | -0.0032 | 0.215 | -0.0633 | -0.0902 | 0.128 | 0.4 | 0.4 | -0.822 | 0.45 | -0.0107 | 0.0386 (inactive)
CCOC(=O)[C@H](CC(C)C)NC(=O)CCC1CC(OC(=O)NCc2ccc3c(c2)OCO3)CC2(CCCC(COC(=O)NCCc3ccccc3OC)O2)O1 (stereo not given in full) | 0.31 | 1.05 (inactive) | -0.0328 | -0.0633 | 0.127 | 0.754 | 0.0278 | 1.29 | 0.663 | 1.05 | 0.746 | 1.13 | 0.283 | 0.669 | 0.826 | 1.15 | -0.717 | 0.787 | 0.196 | 0.867 (inactive)
CCN1C(=O)[C@H]2[C@H]3[C@H](O)[C@H](O)CC(=NNC(=O)OCc4ccccc4)[C@H]3CC[C@H]2C1=O | 0.185 | -0.431 (inactive) | 0.0145 | -0.129 | -0.0576 | 0.0949 | -0.198 | -0.813 | -0.0255 | 0.514 | 0.0371 | -0.601 | -0.117 | 0.0307 | -0.238 | 0.215 | -0.538 | 0.235 | 0.136 | 0.69 (inactive)
C=CCOCC1CN2[C@@H](CC[C@@H](C)[C@@H]2c2ccc(Br)cc2)C(=O)O1 (stereo not given in full) | -0.509 | 0.419 (inactive) | -0.0932 | -0.189 | -0.401 | -0.329 | 0.975 | -0.85 | 0.562 | -0.172 | 0.24 | -0.695 | -0.262 | -0.5 | 0.119 | 0.166 | 1.88 | 0.262 | -0.16 | -0.764 (inactive)
C[C@H]1CC[C@H]2C(=O)OC(COc3ccc(C(C)(C)C)cc3)CN2[C@@H]1c1ccc(Br)cc1 (stereo not given in full) | 0.654 | 0.455 (inactive) | -0.165 | -0.189 | 0.267 | 1.42 | 0.2 | 0.961 | 0.186 | 1.02 | 0.148 | 1.15 | 0.29 | 0.819 | 0.312 | 0.118 | 1.28 | 0.334 | 0.264 | -1.37 (inactive)
C[C@H]1CC[C@H]2C(=O)N[C@H](Cc3ccccc3)C(=O)N2[C@@H]1c1ccccc1 | -0.456 | 0.418 (inactive) | -0.177 | -0.0811 | -0.0975 | -0.227 | -0.306 | -0.824 | 0.678 | -0.126 | -0.106 | -0.138 | 0.128 | -0.0797 | 0.187 | 0.831 | 0.514 | 0.426 | -0.112 | -0.854 (inactive)
CC(C)(C)N1C(=O)[C@H]2[C@H]3[C@H](O)[C@H](O)CC(=NOC[C@@H](O)COCc4ccco4)[C@@H]3CC[C@H]2C1=O | 0.617 | 0.103 (inactive) | -0.0311 | -0.0984 | -0.129 | 0.0171 | 0.227 | -0.254 | 0.107 | 0.506 | -0.329 | -0.451 | -0.0584 | 0.961 | -0.396 | -0.0677 | -0.521 | -0.211 | 0.915 | -0.124 (inactive)
COc1ccc(COC(=O)NN=C2C[C@@H](O)[C@@H](O)[C@@H]3[C@@H]4C(=O)N(C(C)(C)C)C(=O)[C@@H]4CC[C@@H]23)cc1 | 0.584 | 0.526 (inactive) | 0.136 | -0.167 | 0.346 | 0.685 | 0.31 | 1.14 | 0.59 | 0.632 | 0.839 | 0.656 | -0.14 | 0.874 | 0.542 | 0.247 | -0.367 | 0.548 | 0.608 | 0.137 (inactive)
COC(=O)[C@@H]1CC[C@H](C)[C@@H](c2ccc(C)cc2)N1C(=O)c1ccc(C=NOC[C@H]2O[C@H](c3ccccc3)C=C[C@@H]2Oc2ccc(OC)cc2)cc1 | 0.312 | -0.496 (inactive) | 0.0257 | -0.161 | -0.145 | -0.336 | -0.192 | 0.233 | 0.692 | 0.45 | -0.585 | -0.274 | -0.0204 | -0.324 | 0.222 | 0.174 | -0.351 | 0.244 | 0.172 | 1.18 (inactive)
CCN1C(=O)[C@H]2[C@H]3[C@H](O)[C@H](O)CC(=NOCC=C(C)CCC=C(C)C)[C@@H]3CC[C@H]2C1=O | 0.44 | -0.496 (inactive) | 0.144 | -0.118 | 0.0577 | 0.162 | 0.39 | 1.25 | 1.39 | 0.13 | 0.521 | 0.344 | -0.0746 | 0.493 | 1.31 | 1.01 | -0.717 | 1.23 | -0.207 | 0.146 (inactive)
